Assay outcomes from PubChem.
A selection: hits, their analogues and other compounds. The true share with any hit is near 5.5%.
RORg inh – blocks mouse ROR gamma transcriptional activity; hit rate 5.4% among 310,000; Potency, µM (titrated, usually from 53.6 µM), usual class: inhibitors; P51450; AID 2551; Drosophila S2 Gal4-RORgamma UAS-luciferase reporter, 20 h; also: nearly all actives have a fitted effect of over 60% in size
Target sequence (P51450 whole entry, looked up, the tested form may be a part): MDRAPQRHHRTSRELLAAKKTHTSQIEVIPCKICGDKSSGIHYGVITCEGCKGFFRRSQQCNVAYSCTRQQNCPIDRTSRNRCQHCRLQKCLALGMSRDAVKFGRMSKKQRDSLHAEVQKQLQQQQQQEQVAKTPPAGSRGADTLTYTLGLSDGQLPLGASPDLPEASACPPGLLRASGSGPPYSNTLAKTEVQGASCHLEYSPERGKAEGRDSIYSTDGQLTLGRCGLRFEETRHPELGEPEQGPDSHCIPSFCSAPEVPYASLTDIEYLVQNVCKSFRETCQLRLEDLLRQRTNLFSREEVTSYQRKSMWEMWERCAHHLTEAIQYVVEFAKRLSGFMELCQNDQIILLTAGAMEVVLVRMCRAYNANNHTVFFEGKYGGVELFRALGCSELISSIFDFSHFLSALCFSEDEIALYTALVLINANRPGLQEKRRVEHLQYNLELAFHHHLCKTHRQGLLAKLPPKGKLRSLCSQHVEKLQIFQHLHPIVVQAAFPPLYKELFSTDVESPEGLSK
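Luciferase reporter read in Schneider cells carrying Gal4-RORγ (mouse) and UAS-Photinus luciferase; cells given compound 1 h before 700 uM copper sulfate induction, then incubated 20 h at ambient temperature.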
Gal4-VP16 FLuc – inhibits Gal4-VP16 luciferase reporter, ROR gamma counter-screen | Drosophila S2 Gal4-VP16 UAS-luciferase, luminescence, 20 h | AID 2546 | hit rate 3.5% among 310,000 | Potency, µM (top dose mostly 53.6 µM), hits mostly inhibitors;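 also: Gal4-VP16 expression switched on by copper sulfate through the metallothionein promoter; nearly all actives have a fitted effect of over 50% in size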
uPA generation – inhibitors of cell surface uPA generation; hit rate 0.31% among 330,000; cell surface uPA generation assay, qHTS; Potency, µM (highest dose often 38.3 µM), actives largely listed as inhibitors; AID 540303; active = well fitted inhibition curve with a large enough effect; inconclusive = small, poorly fitted or top-dose-only effect; inactive = no such curve, though single readings can be large or run the other way; tested in mouse RAW 264.7 cells; also: nearly all actives have a fitted effect of over 55% in size
BCR signal inh – inhibitors of chronic active B-cell receptor signaling. ABC-DLBCL IkBa-CBG/CBR reporter, luminescence ratio, 4 h. Potency, µM (doses to about 46.1 µM), actives largely listed as inhibitors. hit rate 0.05% among 340,000; active = well fitted inhibition curve with a large enough effect in the signal ratio, with a control signal flat, not every such curve was filed as active; inconclusive = small, poorly fitted or top-dose-only effect, or effect the other way, or a change in a side signal; the % refers to the signal ratio
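Cell line TMD8 (human ABC DLBCL), stably expressing tet-inducible CBG68-IkBa fusion and CBR; IMDM/0.5% FBS; cpd up to 46 uM; dox induction, 4 h, 37C/5% CO2; dual luminescence; green/red ratio; MG132 control.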
Mito fusion act – mitochondrial division inhibition or fusion activation | Potency, µM (top dose mostly 46.1 µM), hits mostly activators | S. cerevisiae fusion-defective mutant growth rescue, CellTiterGlo 48 h | hit rate 0.23% among 320,000; also: nearly all actives have a fitted effect of over 45% in size
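Growth-rescue viability read-out: after 48 h at the non-permissive 37C in glycerol/ethanol YPEG, yeast mitochondrial fusion mutants are measured by CellTiterGlo luminescence; compounds (23 nl pinned per well) restoring growth score as division inhibitors or fusion activators.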
Integrin act MD – integrin-mediated muscular dystrophy alleviation activation. Potency, µM (top dose mostly 38.3 µM), most hits filed as activators. alpha7betagal myoblasts, beta-gal FDG fluorescence, 48 h. hit rate 0.064% among 350,000; also: nearly all actives have a fitted effect of over 60% in size
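alpha7betagal+/- myoblasts (passage 13, 250/well) treated 48 h at 37C with compounds at 1:260 dilution of DMSO stock. Lysed, then beta-galactosidase activity read as FDG fluorescence (ex 480/em 540) after 30 min, with pre-read for autofluorescence.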
Numbers stand for hits; [ ] = remark or other dose. Unless noted, calls follow the shape of the dose curve; as a rule, active = well fitted curve in the direction sought with a large enough effect; inconclusive = small, poorly fitted or top-dose-only effect, or another doubt; inactive = no such curve, though single readings can be large; an effect the other way counts as inactive or inconclusive.

How did CCN1C(=O)c2ccccc2S(=O)c2ccc(C(=O)N3CCOCC3)cc21 (stereo not given) do in these assays?
RORg inh: inactive; Gal4-VP16 FLuc: inactive; uPA generation: inactive; BCR signal inh: inactive; Mito fusion act: inactive; Integrin act MD: inactive

What do the screens show for `COc1ccc(OC)c(NC(=S)N(CCc2c(C)[nH]c3ccccc23)Cc2cccs2)c1`?
RORg inh: 8.91µM; Gal4-VP16 FLuc: inactive; uPA generation: inactive; BCR signal inh: inactive; Mito fusion act: inactive; Integrin act MD: inactive

How did Cc1ccc(S(=O)(=O)O/N=C2\CCCc3ccccc32)cc1 do in these assays?
RORg inh: inactive; Gal4-VP16 FLuc: inactive; uPA generation: inactive; BCR signal inh: inactive; Mito fusion act: inactive; Integrin act MD: inactive

What do the screens show for `CCn1cc(C(=O)O)c(=O)c2cnc(N3CCN(C(=S)NC(=O)c4ccc(Br)cc4)CC3)nc21`?
RORg inh: 0.56µM; Gal4-VP16 FLuc: inactive; uPA generation: inactive; BCR signal inh: inactive; Mito fusion act: inactive; Integrin act MD: inactive

What do the screens show for `S=C(NCc1ccccc1)NCc1ccco1`?
RORg inh: 11µM; Gal4-VP16 FLuc: inconclusive; uPA generation: inactive; BCR signal inh: inactive; Mito fusion act: inactive; Integrin act MD: inactive

What do the screens show for `CCOc1ccccc1NC(=O)c1ccc(C(=O)Nc2ccccc2OCC)nc1`?
RORg inh: inactive; Gal4-VP16 FLuc: inconclusive; uPA generation: inactive; BCR signal inh: inactive; Mito fusion act: inactive; Integrin act MD: inactive

What do the screens show for `CC1(C)CC(=O)C=C(Nc2ccc(Cl)c(Br)c2)C1`?
RORg inh: inconclusive; Gal4-VP16 FLuc: inactive; uPA generation: inactive; BCR signal inh: inactive; Mito fusion act: inactive; Integrin act MD: inactive

How did COC(=O)CNC(=S)NC(=O)c1ccc(C(C)(C)C)cc1 do in these assays?
RORg inh: 6.3µM; Gal4-VP16 FLuc: inactive[10 µM]; uPA generation: inconclusive; BCR signal inh: inactive; Mito fusion act: inactive; Integrin act MD: inactive

What do the screens show for `CC(C)CCCC(C)CCCC(C)CCCCC(C)CCCC(C)CCCC(C)C` (stereo not given)?
RORg inh: inactive[10 µM]; Gal4-VP16 FLuc: inactive

What do the screens show for `O=C(Nc1nc(-c2ccccc2)cs1)C1COc2ccccc2O1` (stereo not given)?
RORg inh: inactive; Gal4-VP16 FLuc: inactive; uPA generation: inactive; BCR signal inh: inconclusive; Mito fusion act: inactive; Integrin act MD: inactive

Results for NS(=O)(=O)c1ccc(Oc2ccc(S(N)(=O)=O)cc2)cc1 ?
RORg inh: inactive; Gal4-VP16 FLuc: inactive; uPA generation: inactive; BCR signal inh: inactive; Mito fusion act: inconclusive; Integrin act MD: inactive

Results for COc1ccc(OCC(=O)Nn2c(-c3ccc(C)cc3)nc3ccccc3c2=O)cc1 ?
RORg inh: inactive; Gal4-VP16 FLuc: 6.3µM; uPA generation: inactive; BCR signal inh: inactive; Mito fusion act: inactive; Integrin act MD: inactive

How did COc1ccc2c(c1)C(=NNC(=O)c1ccccn1)c1cc(OC)ccc1-2 do in these assays?
RORg inh: 2.8µM; Gal4-VP16 FLuc: 4µM; uPA generation: inactive; BCR signal inh: inconclusive; Mito fusion act: inactive; Integrin act MD: inactive

Results for OCC1OC(n2cnc3c(=S)nc[nH]c32)C(O)C1O (stereo not given) ?
RORg inh: inactive[10 µM]; Gal4-VP16 FLuc: inactive

How did Cc1ccccc1C(=O)NCC(=O)NNC(=S)NC(=O)c1ccccc1C do in these assays?
RORg inh: 5.6µM; Gal4-VP16 FLuc: inconclusive; uPA generation: inactive; BCR signal inh: inactive; Integrin act MD: inactive

Results for COc1ccc(C(=O)Nc2ccccc2C(=O)N/N=C/c2ccncc2)cc1OC ?
RORg inh: 3.55µM; Gal4-VP16 FLuc: 5.62µM; uPA generation: inactive; BCR signal inh: inconclusive; Mito fusion act: inactive; Integrin act MD: inconclusive

Results for COC(=O)c1cnn(-c2ccccc2)c1/C=N/NC(=S)Nc1ccccc1 ?
RORg inh: 0.891µM; Gal4-VP16 FLuc: 3.55µM; uPA generation: inactive; BCR signal inh: inconclusive; Mito fusion act: inactive; Integrin act MD: inactive

Results for COc1cc(C(C[N+](=O)[O-])c2c(C)cc3ccccn23)ccc1O (stereo not given) ?
RORg inh: 15.8µM; Gal4-VP16 FLuc: inconclusive; uPA generation: inactive; BCR signal inh: inconclusive; Mito fusion act: inactive; Integrin act MD: inactive

What do the screens show for `CC(=O)c1cccc(NC(=S)NC(=O)Cc2ccc(Cl)cc2)c1`?
RORg inh: 10µM; Gal4-VP16 FLuc: inconclusive; uPA generation: inactive; BCR signal inh: inactive; Mito fusion act: inactive; Integrin act MD: inconclusive

Results for Cc1nc2c(C#N)cnn2c2c1CCN2CC1CCCO1 (stereo not given) ?
RORg inh: inactive; Gal4-VP16 FLuc: inactive; uPA generation: inactive; BCR signal inh: inactive; Mito fusion act: inactive; Integrin act MD: inactive

What do the screens show for `CN1N=C(C(=O)NC2CCCc3c2cnn3-c2ccc(F)cc2F)CCC1=O` (stereo not given)?
RORg inh: inconclusive; Gal4-VP16 FLuc: inconclusive; uPA generation: inactive; BCR signal inh: inactive; Mito fusion act: inactive; Integrin act MD: inactive

What do the screens show for `Cc1cc(C)n(-c2cc(N3CCOCC3)ncn2)n1`?
RORg inh: inactive; Gal4-VP16 FLuc: inactive; uPA generation: inactive; BCR signal inh: inactive; Mito fusion act: inactive; Integrin act MD: inactive

How did Cc1nc2ccc3nc(NC(=O)C4COc5ccccc5O4)sc3c2s1 (stereo not given) do in these assays?
RORg inh: inactive; Gal4-VP16 FLuc: inconclusive; uPA generation: inactive; BCR signal inh: inconclusive; Mito fusion act: inactive; Integrin act MD: inactive

What do the screens show for `C/C(=N\NC(=O)C(C)Oc1ccc([N+](=O)[O-])cc1)c1ccccn1` (stereo not given)?
RORg inh: 1.1µM; Gal4-VP16 FLuc: 2.2µM; BCR signal inh: inactive; Mito fusion act: inactive; Integrin act MD: inactive

Results for COc1cc(C=CC(=O)c2cc(OC)c(OC)c(OC)c2)cc(OC)c1OC ?
uPA generation: inactive; Integrin act MD: inactive

What do the screens show for `COc1ccc(/C=C2/CCCC(C(=O)C(F)(F)F)=C2O)cc1OC`?
RORg inh: 18µM; Gal4-VP16 FLuc: inconclusive; uPA generation: inactive; BCR signal inh: inconclusive; Mito fusion act: inactive; Integrin act MD: inactive

How did CSCc1nnc(NC(=O)c2ccc(S(=O)(=O)N(C)C)cc2)o1 do in these assays?
RORg inh: 2µM; Gal4-VP16 FLuc: 5µM; uPA generation: inactive; BCR signal inh: inactive; Mito fusion act: inactive; Integrin act MD: inactive

Results for C[C@H](NC(=O)NCc1ccc(F)cc1)C(=O)O ?
RORg inh: inactive; Gal4-VP16 FLuc: inactive; uPA generation: inactive; BCR signal inh: inactive; Mito fusion act: inactive; Integrin act MD: inactive

What do the screens show for `CCOc1c2ccc(C(=O)NCC34CC5CC(CC(C5)C3)C4)cc2nn1CC`?
RORg inh: inconclusive; Gal4-VP16 FLuc: 11µM; uPA generation: inconclusive; BCR signal inh: inactive; Mito fusion act: inactive; Integrin act MD: inactive

Results for CC1CCN(C(=O)c2[nH]cnc2C(=O)Nc2nccs2)CC1 ?
uPA generation: inactive; BCR signal inh: inactive; Mito fusion act: inactive; Integrin act MD: inactive
